PubChem BioAssay (NCI)
Compounds without any hit were thinned out: in the full panel of roughly 83,000, 20% have a hit.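 The test compound was applied at a single concentration to cells in 96-well plates for 48 hours, and percent growth was recorded.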 Active and inactive are the calls of the source. The calls were made as follows: active = growth percent below 10; inactive = the rest.

Legend:
Assay in all cases: NCI-60 one-dose screen, 48 h (100 = growth as untreated, 0 = no growth, -100 = all killed)
[1] = test system: T-47D breast; conditions: 10 µM
[2] = test system: BT-549 breast; conditions: 10 µM unless noted
[3] = test system: MDA-MB-435 melanoma; conditions: 10 µM unless noted
[4] = test system: SW-620 colon; conditions: 10 µM unless noted
[5] = test system: MCF7 breast; conditions: 10 µM unless noted
[6] = test system: HCT-116 colon; conditions: 10 µM unless noted
[7] = test system: HCC-2998 colon; conditions: 10 µM unless noted
[8] = test system: KM12 colon; conditions: 10 µM unless noted

Measured: growth

COC(=O)c1c2c(c(C)[n+]([O-])c1C)C(=O)C=C(NCc1cccc(Cl)c1)C2=O
active: [1] -37.6% | [2] -82.3% | [3] -92.1% | [4] -31.4% | [5] -61.3% | [6] -13.7% | [7] -38.3% | [8] 0.497%

CC1SC(c2cccc(Oc3ccccc3)c2)N(CCc2cccs2)C1=O (stereo not drawn)
active: [1] 0.211% | [2] -69.2% | [3] -43.1% | [4] -3.96% | [5] -0.665% | [6] -85.6% | [7] -32.9% | [8] -25.2%

O=C(Nc1ccc(Cl)c(Cl)c1)NC(CO)(CO)CO
inactive: [1] 96% | [2] 93.8% | [3] 95.8% | [4] 101% | [5] 97.4% | [6] 101% | [7] 102% | [8] 97.7%

FC(F)(F)c1ccc2c(c1)n1cnnc1c1nncn21
inactive: [1] 102% | [2] 103% | [3] 112% | [4] 108% | [5] 98.2% | [6] 105% | [7] 108% | [8] 110%

CCCCC(CCCC)(S(=O)(=O)CC)S(=O)(=O)CC
inactive: [1] 101% | [2] 96.6% | [3] 97.4% | [4] 102% | [5] 105% | [6] 98.9% | [7] 111% | [8] 96.7%

O=C1C2CC3C(CC2C(=O)[N]1[Sn]([c]1ccccc1)([c]1ccccc1)[c]1ccccc1)C1(Cl)C(Cl)=C(Cl)C3(Cl)C1(Cl)Cl (stereo not drawn)
active: [1] -50.3% | [2] -95.3% | [3] -96.4% | [4] -79.7% | [5] -64.7% | [6] -83.9% | [7] -82.2% | [8] -91.3%

O=C(NCc1ccco1)C1CCN(S(=O)(=O)c2ccc(Cl)cc2)CC1
active: [3] -9%
inactive: [1] 78% | [2] 84.4% | [4] 38.5% | [5] 64.7% | [6] 70.4% | [7] 80.3% | [8] 37.6%

CN1CCn2c(c(Sc3ccc(C(=O)NO)cc3)c3ccccc32)C1=O
inactive: [1] 14.6% | [5] 27.1%
active: [2] 2.47% | [3] -74.6% | [4] -14.4% | [6] -39.3% | [7] -37.8% | [8] -51.4%

Clc1cccc(Cl)c1Nc1ccc2nnc(-c3ccncc3)n2n1
inactive: [1] 91.3% | [2] 114% | [3] 104% | [4] 102% | [5] 95.2% | [6] 98.9% | [7] 97.1% | [8] 112%

O=c1[nH]c(-c2ccncc2)nc2sc3c(c12)CCCCCC3
inactive: [1] 24.6% | [2] 98.9% | [3] 77.7% | [4] 72.2% | [5] 77.4% | [6] 46.6% | [7] 101% | [8] 84.4%

CCCCc1ccc(C(O)(CCN2CC3CCC(CC3)C2)c2ccccc2)cc1 (stereo not drawn)
inactive: [1] 73.8% | [2] 90.2% | [3] 98.2% | [4] 95.7% | [5] 95.7% | [6] 77% | [7] 90.1% | [8] 93.2%

Cc1nc2cc(Nc3nc(NCCO)nc(Nc4ccc(F)cc4)n3)ccc2n1Cc1ccccc1
inactive: [1] 65.3% | [2] 101% | [3] 91.6% | [4] 109% | [5] 91.3% | [6] 76.5% | [7] 106% | [8] 80.3%

O=c1ccc2ccccc2o1
inactive: [1] 116% | [2] 87.1% | [3] 102% | [4] 105% | [5] 98.3% | [6] 104% | [7] 106% | [8] 99.1%

CNc1ccc(Br)cc1-c1n[nH]c(=O)[nH]c1=O
inactive: [1] 109% | [2] 99.9% | [3] 98.8% | [4] 92.9% | [5] 90.2% | [6] 98.2% | [7] 107% | [8] 111%

CCCCCCCCCCCCSC1=CC(=O)C=CC1=O
inactive: [1] 30.6% | [2] 16.5% | [3] 102% | [4] 109% | [5] 68.9% | [6] 78.3% | [7] 94.3% | [8] 48.9%

Clc1ccc(Nc2nc(Nc3ccccc3)nc(Nc3ccc(-c4cc(-c5ccc(Cl)cc5)on4)cc3)n2)cc1
inactive: [1] 71.7% | [2] 59.1% | [3] 11.1% | [4] 38.7% | [5] 50% | [6] 27.4% | [7] 56.4% | [8] 56.9%

Cc1ccc(S(=O)(=O)N2C/C(=C\c3cc(F)cc(F)c3)C(=O)/C(=C/c3cc(F)cc(F)c3)C2)cc1
active: [1] -0.238% | [2] -16.9% | [3] -76.6% | [4] -47% | [5] -75.4% | [6] -93.9% | [7] -82.6% | [8] -30.6%

CN1CCN(CCCn2c3c(sc4ncccc43)c(=O)n3nnc(-c4ccccc4)c23)CC1
inactive: [1] 113% | [2] 93.5% | [3] 97.9% | [7] 99.2%
active: [4] -44.5% | [5] -90.6% | [6] -92.6% | [8] -32.1%

Cn1c(=O)c2c(-c3ccccc3F)n(-c3ccc4c(c3)OCO4)cc2n(C)c1=O
inactive: [1] 81.3% | [2] 95.1% | [3] 88.6% | [4] 102% | [5] 94.5% | [6] 85.8% | [7] 92.2% | [8] 102%

O=C1CCC(N2C(=O)c3cccc(NCCOCCOCCNC(=O)c4cc5c(o4)C(=O)c4ccccc4C5=O)c3C2=O)C(=O)N1 (stereo not drawn)
active: [1] 4.87% | [2] -89.3% | [3] -92.1% | [4] -19.3% | [5] -61.3% | [6] -16.1% | [7] -61.7% | [8] -8.32%

Cc1nn(CC(=O)O)c2c1C(=O)CC(C)(C)C2
inactive: [1] 104% | [2] 104% | [3] 106% | [4] 117% | [5] 102% | [6] 92.3% | [7] 98.9% | [8] 109%

CCCN(CCC)c1ccc(/C=C/c2ccc3cc(OCC)ccc3n2)cc1
inactive: [1] 59.1% | [2] 119% | [3] 95% | [4] 89.6% | [5] 84.9% | [6] 70.4% | [7] 94.4% | [8] 128%

CCOC(=O)c1c(Cl)c2c(n1Cc1ccc(OC)cc1)-c1oncc1CCC2
inactive: [1] 83.6% | [2] 70.4% | [3] 101% | [4] 71.1% | [5] 82.3% | [6] 62.3% | [7] 66.9% | [8] 96.8%

O=c1c2cc(F)ccc2oc2c(NCCNCCO)nc3ccccc3c12
inactive: [1] 84.8% | [2] 79.8% | [3] 48.5% | [4] 21.4% | [5] 31.4% | [6] 17.2% | [7] 56.5% | [8] 31.8%

Cc1ccc(-c2c3c(N)c4c(nc3nc3c2c(C)nn3-c2ccccc2)CCCC4)cc1
inactive: [1] 92.6% | [2] 109% | [3] 96.4% | [4] 97.1% | [5] 94.2% | [6] 90.2% | [7] 107% | [8] 105%

CCCCCCCCCCCC(=O)[O][Sn]([CH2]CCC)([CH2]CCC)[CH2]CCC
active: [1] -89.9% | [2] -100% | [3] -91.6% | [4] -43.2% | [5] -88.2% | [6] -100% | [7] -92.2% | [8] -91.4%
